Measurements: the supplement of paper PMC10849652
The full data set covers some 7,900 targets. This sample favours those with a hit. About 0.6% of all pairs of compound and target were hits.

What was measured:
Test in all cases: log2 fold change, soluble protein after heating vs DMSO (PISA); higher = thermal stabilisation; K562 cells, 10 uM, 30 min; active = over 0.2 and 3.5 SD of the protein, either way, in both replicates (recomputed)
erlotinib = compound: C#Cc1cccc(Nc2ncnc3cc(OCCOC)c(OCCOC)cc23)c1 [erlotinib]
Outline: (§1)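 Soluble protein was quantified by TMTpro 16plex LC-MS/MS after channel sums were equalised. It was obtained as the supernatant after 21,000xg for 90 min from pooled aliquots of K562 cells (2×10^6 cells/mL, 10 μM compound, 30 min) heated for 3 min across 48°C-58°C and extracted in PBS with 0.5% NP-40 at 4°C. Thermal stability values are relative to control samples and come from duplicates. They are given as log2 fold changes.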

[1] = compound: C/C(=N\NC(=O)C1=CC(=CC=C1)S(=O)(=O)N2CCOCC2)/C3=C(C=CC(=C3)Cl)O
Outline: as §1

[2] = compound: C1=CC(=C(C=C1Cl)C2=NC3=NC=CN=C3C(=N2)NC4=CC=NC=C4)F
Outline: as §1

[3] = compound: C1=CC(=CC=C1C2=NC3=C(N2)C=C(C=C3)C(=O)N)OC4=CC=C(C=C4)Cl
Outline: as §1

[4] = compound: C1=CC2=C(C=CC(=C2)/C=C\3/C(=O)NC(=NCC4=CC=CS4)S3)N=C1
Outline: as §1

[5] = compound: C1=CC2=NC=CN=C2C=C1/C=C/3\C(=O)NC(=O)S3
Outline: as §1

[6] = compound: C1=CC=C(C=C1)C2=NC(=C(N2)C3=CC=NC=C3)C4=CC(=C(C=C4)Cl)O
Outline: as §1

[7] = compound: C1=CC=C2C(=C1)C3=NNC4=CC=CC(=C43)C2=O
Outline: as §1

[8] = compound: C1CCN(C1)C(=O)NC2=CC=CC(=C2)NC3=NC=C(C(=N3)NCCC4=CN=CN4)Br
Outline: as §1

[9] = compound: C1CN(CCC1(CC2=CC=C(C=C2)Cl)N)C3=NC=NC4=C3C=CN4
Outline: as §1

Measured: log2 fold change

ETNK1 (UniProt Q9HBU6)
inactive: erlotinib 0.004 | [1] 0.128 | [2] 0.244 | [3] -0.001 | [4] -0.126 | [5] 0.035 | [6] 0.037 | [7] 0.028 | [8] -0.033 | [9] -0.119

DNAJB1 (UniProt P25685)
Chain of UniProt P25685 (P25685 whole entry, looked up): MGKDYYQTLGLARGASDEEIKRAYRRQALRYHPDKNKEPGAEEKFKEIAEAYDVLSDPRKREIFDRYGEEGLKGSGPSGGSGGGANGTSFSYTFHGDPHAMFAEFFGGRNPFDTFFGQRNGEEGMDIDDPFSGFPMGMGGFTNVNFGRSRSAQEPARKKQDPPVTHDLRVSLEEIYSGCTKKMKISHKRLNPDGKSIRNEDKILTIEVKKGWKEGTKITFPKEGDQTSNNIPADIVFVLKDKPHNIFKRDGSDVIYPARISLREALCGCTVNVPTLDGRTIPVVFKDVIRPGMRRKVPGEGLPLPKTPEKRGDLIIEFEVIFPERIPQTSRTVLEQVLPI
inactive: erlotinib 0.005 | [1] 0.017 | [2] 0.012 | [3] 0.008 | [4] 0.024 | [5] 0.053 | [6] 0.024 | [7] -0.025 | [8] -0.019 | [9] 0.009

EGLN1 (UniProt Q9GZT9)
Chain of UniProt Q9GZT9 (Q9GZT9 whole entry, looked up): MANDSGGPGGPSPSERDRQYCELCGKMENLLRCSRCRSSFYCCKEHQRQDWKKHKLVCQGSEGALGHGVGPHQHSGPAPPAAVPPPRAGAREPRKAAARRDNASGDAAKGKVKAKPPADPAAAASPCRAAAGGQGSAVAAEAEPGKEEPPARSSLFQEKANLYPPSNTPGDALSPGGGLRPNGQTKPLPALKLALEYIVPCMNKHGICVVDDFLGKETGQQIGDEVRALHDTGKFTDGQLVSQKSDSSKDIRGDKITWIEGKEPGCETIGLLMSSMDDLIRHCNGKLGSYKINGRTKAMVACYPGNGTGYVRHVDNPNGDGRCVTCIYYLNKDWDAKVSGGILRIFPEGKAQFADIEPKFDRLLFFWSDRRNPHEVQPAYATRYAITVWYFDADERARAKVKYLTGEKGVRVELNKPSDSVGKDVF
inactive: erlotinib 0.035 | [2] 0.075 | [3] -0.035 | [4] 0.043 | [5] -0.08 | [6] 0.021 | [7] -0.02 | [8] 0.01 | [9] -0.003
active: [1] -0.355

DCTN1 isoform 4 (UniProt Q14203)
inactive: erlotinib 0.04 | [1] 0.031 | [2] -0.053 | [3] -0.033 | [4] 0.037 | [5] -0.009 | [6] -0.023 | [7] 0.05 | [8] 0.046 | [9] -0.072

DNAJC19 (UniProt Q96DA6)
Chain of UniProt Q96DA6 (Q96DA6 whole entry, looked up): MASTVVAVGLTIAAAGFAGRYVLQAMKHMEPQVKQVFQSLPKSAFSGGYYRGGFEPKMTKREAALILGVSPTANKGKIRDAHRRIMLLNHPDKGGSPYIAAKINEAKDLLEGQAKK
inactive: erlotinib -0.009 | [1] 0.014 | [2] 0.055 | [3] 0.001 | [4] -0.005 | [5] 0.04 | [6] 0.052 | [7] -0.022 | [8] -0.012 | [9] 0.016

DIAPH1 (UniProt O60610)
Chain of UniProt O60610 (O60610 whole entry, looked up): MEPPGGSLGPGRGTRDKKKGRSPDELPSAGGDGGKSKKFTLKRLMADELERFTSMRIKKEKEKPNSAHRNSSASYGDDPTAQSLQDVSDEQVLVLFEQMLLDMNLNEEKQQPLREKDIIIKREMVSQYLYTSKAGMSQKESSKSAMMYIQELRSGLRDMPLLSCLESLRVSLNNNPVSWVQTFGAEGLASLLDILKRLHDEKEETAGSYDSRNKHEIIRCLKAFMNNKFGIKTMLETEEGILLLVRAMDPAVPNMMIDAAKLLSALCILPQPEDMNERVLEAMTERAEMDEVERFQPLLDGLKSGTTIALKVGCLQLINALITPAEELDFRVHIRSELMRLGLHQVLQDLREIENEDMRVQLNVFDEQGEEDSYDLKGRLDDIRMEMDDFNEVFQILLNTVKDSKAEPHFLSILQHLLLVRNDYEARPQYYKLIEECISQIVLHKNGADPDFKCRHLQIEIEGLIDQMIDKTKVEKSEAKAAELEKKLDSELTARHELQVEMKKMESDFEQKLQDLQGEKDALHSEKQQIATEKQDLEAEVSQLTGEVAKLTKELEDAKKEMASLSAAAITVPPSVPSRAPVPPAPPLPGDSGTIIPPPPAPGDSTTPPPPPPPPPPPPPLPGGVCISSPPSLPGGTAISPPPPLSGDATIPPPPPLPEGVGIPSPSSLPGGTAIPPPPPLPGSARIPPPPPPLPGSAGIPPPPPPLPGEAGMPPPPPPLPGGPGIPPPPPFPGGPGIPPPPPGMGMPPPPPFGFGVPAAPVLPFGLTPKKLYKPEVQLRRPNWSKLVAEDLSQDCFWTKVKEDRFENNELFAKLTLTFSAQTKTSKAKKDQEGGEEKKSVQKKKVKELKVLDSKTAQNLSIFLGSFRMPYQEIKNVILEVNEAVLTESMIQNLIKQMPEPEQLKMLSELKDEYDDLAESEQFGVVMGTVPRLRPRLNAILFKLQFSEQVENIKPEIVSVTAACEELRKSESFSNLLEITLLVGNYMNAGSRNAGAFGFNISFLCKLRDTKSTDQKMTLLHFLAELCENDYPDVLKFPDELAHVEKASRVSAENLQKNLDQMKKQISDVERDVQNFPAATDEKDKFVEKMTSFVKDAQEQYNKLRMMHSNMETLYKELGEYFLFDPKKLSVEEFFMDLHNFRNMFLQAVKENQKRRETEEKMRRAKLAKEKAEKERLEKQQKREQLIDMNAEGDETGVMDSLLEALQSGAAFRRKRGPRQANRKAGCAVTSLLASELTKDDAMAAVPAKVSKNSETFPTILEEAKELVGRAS
inactive: erlotinib 0.072 | [1] 0.058 | [2] -0.109 | [3] -0.037 | [4] 0.031 | [5] 0.04 | [6] 0.067 | [7] 0.006 | [8] -0.072 | [9] -0.235

EDC4 (UniProt Q6P2E9)
inactive: erlotinib -0.045 | [1] 0.1 | [2] -0.058 | [3] 0.017 | [4] -0.177 | [5] -0.069 | [6] -0.035 | [7] -0.151 | [8] -0.023 | [9] -0.041

E2F4 (UniProt Q16254)
Chain of UniProt Q16254 (Q16254 whole entry, looked up): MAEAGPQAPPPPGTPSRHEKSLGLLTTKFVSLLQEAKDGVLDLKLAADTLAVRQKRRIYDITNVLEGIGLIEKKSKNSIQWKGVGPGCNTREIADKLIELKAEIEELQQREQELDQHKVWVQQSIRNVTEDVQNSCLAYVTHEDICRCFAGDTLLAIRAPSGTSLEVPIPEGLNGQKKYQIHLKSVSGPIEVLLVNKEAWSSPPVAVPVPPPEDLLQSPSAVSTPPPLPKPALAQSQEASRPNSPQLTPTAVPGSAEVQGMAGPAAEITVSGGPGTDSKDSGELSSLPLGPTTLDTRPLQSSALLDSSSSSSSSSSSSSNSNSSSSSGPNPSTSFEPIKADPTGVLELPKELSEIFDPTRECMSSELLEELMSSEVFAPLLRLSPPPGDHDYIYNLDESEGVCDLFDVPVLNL
inactive: erlotinib 0.021 | [1] -0.003 | [2] 0.019 | [3] -0.003 | [4] 0.029 | [5] 0.043 | [6] -0.064 | [7] -0.02 | [8] -0.071 | [9] -0.022

ESYT1 isoform 2 (UniProt Q9BSJ8)
inactive: erlotinib 0.039 | [1] 0.081 | [2] -0.016 | [3] -0.05 | [4] 0.035 | [5] -0.069 | [6] -0.042 | [7] 0.043 | [8] -0.11 | [9] -0.092

CTSH (UniProt P09668)
inactive: erlotinib 0.015 | [1] -0.054 | [2] 0.052 | [3] 0 | [4] -0.062 | [5] 0.048 | [6] 0.022 | [7] -0.011 | [8] 0.047 | [9] 0.057

FAM83D (UniProt Q9H4H8)
inactive: erlotinib 0.035 | [1] 0.027 | [2] -0.124 | [3] -0.015 | [4] -0.016 | [5] 0.02 | [6] 0.086 | [7] 0.059 | [8] -0.071 | [9] -0.062

FAM122A (UniProt Q96E09)
inactive: erlotinib 0.095 | [1] 0.073 | [2] 0.053 | [3] -0.025 | [4] -0.068 | [5] 0.051 | [6] -0.019 | [7] 0.03 | [8] 0.031 | [9] -0.075

DOHH (UniProt Q9BU89)
Chain of UniProt Q9BU89 (Q9BU89 whole entry, looked up): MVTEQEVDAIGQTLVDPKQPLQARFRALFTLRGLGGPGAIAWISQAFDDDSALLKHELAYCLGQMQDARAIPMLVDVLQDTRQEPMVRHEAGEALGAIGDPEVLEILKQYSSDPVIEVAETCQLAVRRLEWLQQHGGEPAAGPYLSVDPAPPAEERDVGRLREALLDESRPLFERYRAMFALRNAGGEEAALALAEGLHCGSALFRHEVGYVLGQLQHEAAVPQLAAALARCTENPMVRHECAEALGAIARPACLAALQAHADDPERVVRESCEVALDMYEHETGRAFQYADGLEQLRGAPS
inactive: erlotinib -0.001 | [1] -0.102 | [2] -0.046 | [3] 0 | [4] 0.083 | [5] -0.183 | [6] 0.064 | [7] 0.038 | [8] -0.051 | [9] 0.026

DCAF16 (UniProt Q9NXF7)
inactive: erlotinib 0.051 | [1] 0.042 | [2] 0.036 | [3] 0 | [4] -0.034 | [5] -0.002 | [6] -0.001 | [7] 0.048 | [8] 0.039 | [9] -0.127

EBNA1BP2 (UniProt Q99848)
inactive: erlotinib -0.041 | [1] -0.149 | [2] -0.466 | [3] 0.034 | [4] 0.042 | [5] 0.052 | [6] -0.047 | [7] -0.134 | [8] 0.048 | [9] -0.414

FAM114A2 (UniProt Q9NRY5)
Chain of UniProt Q9NRY5 (Q9NRY5 whole entry, looked up): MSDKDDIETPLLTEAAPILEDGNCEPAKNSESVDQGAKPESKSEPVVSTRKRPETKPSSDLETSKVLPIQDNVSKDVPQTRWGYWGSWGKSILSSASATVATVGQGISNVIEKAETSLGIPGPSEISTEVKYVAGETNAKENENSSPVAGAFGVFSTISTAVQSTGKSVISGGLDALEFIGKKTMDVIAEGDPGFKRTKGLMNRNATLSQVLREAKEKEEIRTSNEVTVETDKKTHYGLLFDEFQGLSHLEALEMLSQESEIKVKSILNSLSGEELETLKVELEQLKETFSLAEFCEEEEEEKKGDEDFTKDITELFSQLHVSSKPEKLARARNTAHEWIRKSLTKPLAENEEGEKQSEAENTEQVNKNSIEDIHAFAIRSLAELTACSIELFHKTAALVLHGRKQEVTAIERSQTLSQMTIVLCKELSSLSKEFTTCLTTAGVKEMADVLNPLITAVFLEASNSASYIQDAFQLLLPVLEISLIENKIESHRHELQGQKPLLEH
inactive: erlotinib -0.001 | [1] 0.051 | [2] 0.055 | [3] -0.002 | [4] 0.008 | [5] 0.067 | [6] -0.018 | [7] -0.04 | [8] -0.002 | [9] -0.021

DYNC1LI2 (UniProt O43237)
Chain of UniProt O43237 (O43237 whole entry, looked up): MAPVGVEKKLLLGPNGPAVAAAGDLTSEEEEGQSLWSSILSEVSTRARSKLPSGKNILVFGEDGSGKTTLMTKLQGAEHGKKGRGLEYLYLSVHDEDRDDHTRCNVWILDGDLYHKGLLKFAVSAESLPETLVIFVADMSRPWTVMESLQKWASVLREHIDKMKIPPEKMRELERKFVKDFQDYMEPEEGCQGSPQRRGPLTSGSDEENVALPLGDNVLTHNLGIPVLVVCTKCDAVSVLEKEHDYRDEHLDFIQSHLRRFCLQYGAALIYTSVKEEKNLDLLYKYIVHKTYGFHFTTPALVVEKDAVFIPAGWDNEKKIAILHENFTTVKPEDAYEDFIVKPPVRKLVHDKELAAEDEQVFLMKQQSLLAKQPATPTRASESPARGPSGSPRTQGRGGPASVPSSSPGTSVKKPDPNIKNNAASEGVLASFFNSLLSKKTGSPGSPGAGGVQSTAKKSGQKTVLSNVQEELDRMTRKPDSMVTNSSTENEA
inactive: erlotinib 0.035 | [1] -0.147 | [2] -0.257 | [3] -0.012 | [4] -0.04 | [5] -0.073 | [6] -0.061 | [7] 0.049 | [8] 0.035 | [9] -0.052

CUTA isoform 2 (UniProt O60888)
inactive: erlotinib -0.01 | [1] -0.066 | [2] 0 | [3] 0.033 | [4] 0 | [5] 0.003 | [6] 0.091 | [7] -0.054 | [8] -0.1 | [9] -0.105

ELOVL5 isoform 2 (UniProt Q9NYP7)
Chain of UniProt Q9NYP7 (Q9NYP7 whole entry, looked up): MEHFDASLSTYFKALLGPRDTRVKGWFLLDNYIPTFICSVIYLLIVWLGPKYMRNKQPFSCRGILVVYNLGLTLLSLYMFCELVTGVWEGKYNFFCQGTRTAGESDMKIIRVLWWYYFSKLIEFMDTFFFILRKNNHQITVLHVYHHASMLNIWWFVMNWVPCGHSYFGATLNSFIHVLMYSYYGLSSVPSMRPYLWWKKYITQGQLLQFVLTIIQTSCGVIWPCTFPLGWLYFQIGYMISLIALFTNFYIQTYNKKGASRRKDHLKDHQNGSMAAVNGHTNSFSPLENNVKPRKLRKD
inactive: erlotinib 0.03 | [1] 0.117 | [2] -0.087 | [3] -0.005 | [4] 0.084 | [5] 0.122 | [6] 0.068 | [7] -0.068 | [8] 0.031 | [9] 0.008

DUS2 (UniProt Q9NX74)
inactive: erlotinib -0.002 | [1] -0.022 | [2] 0.043 | [3] 0.088 | [4] 0.166 | [5] -0.011 | [6] -0.009 | [7] -0.123 | [8] -0.028 | [9] 0.021

DTWD2 (UniProt Q8NBA8)
inactive: erlotinib 0.017 | [1] 0.018 | [2] 0.014 | [3] -0.095 | [4] -0.124 | [5] 0.072 | [6] 0.065 | [7] 0.033 | [8] 0.066 | [9] -0.02

DFFB (UniProt O76075)
inactive: erlotinib -0.015 | [1] 0.103 | [2] 0.022 | [3] 0.035 | [4] 0.101 | [5] 0.016 | [6] 0.037 | [7] -0.005 | [9] -0.039
active: [8] -0.305

DDOST (UniProt P39656)
Chain of UniProt P39656 (P39656 whole entry, looked up): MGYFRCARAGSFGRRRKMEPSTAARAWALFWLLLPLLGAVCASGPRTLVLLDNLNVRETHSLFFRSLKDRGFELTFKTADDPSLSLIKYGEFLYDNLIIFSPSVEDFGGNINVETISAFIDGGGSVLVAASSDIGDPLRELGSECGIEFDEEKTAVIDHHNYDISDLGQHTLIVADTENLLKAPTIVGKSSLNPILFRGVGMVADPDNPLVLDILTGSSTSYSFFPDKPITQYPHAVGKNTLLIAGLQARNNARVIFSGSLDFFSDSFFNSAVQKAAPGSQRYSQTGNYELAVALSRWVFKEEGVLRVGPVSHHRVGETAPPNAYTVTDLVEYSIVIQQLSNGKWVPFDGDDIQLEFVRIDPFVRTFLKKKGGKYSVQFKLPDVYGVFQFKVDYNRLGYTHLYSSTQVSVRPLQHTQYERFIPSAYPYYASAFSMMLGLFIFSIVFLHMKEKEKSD
inactive: erlotinib -0.033 | [1] 0.003 | [2] 0.004 | [3] -0.014 | [4] -0.085 | [5] 0.014 | [7] 0.012 | [8] -0.002 | [9] -0.003
active: [6] 0.253

ECH1 (UniProt Q13011)
active: [6] 0.541 | [7] 0.361
inactive: erlotinib -0.027 | [1] 0.053 | [2] 0.243 | [3] 0 | [4] 0.126 | [5] -0.018 | [8] -0.028 | [9] -0.064

DDB1 (UniProt Q16531)
inactive: erlotinib -0.03 | [1] 0.006 | [2] 0.009 | [3] 0.022 | [4] 0.003 | [5] 0.014 | [6] -0.019 | [7] -0.032 | [8] 0.018 | [9] 0.04

DNAAF2 (UniProt Q9NVR5)
inactive: erlotinib 0.046 | [1] 0.021 | [2] 0.108 | [3] -0.003 | [4] 0.01 | [5] 0.016 | [6] -0.018 | [7] -0.025 | [8] 0.021 | [9] -0.025

CYP51A1 (UniProt Q16850)
inactive: erlotinib -0.09 | [1] 0.019 | [2] -0.248 | [3] -0.002 | [4] 0.007 | [5] 0.018 | [6] -0.096 | [7] 0.089 | [8] 0.014 | [9] 0.137

DMAC1 (UniProt Q96GE9)
inactive: erlotinib 0.041 | [1] 0.076 | [2] 0.128 | [3] -0.002 | [4] 0.059 | [5] -0.004 | [6] -0.04 | [7] -0.021 | [8] 0.008 | [9] 0.072

EIF4G1 isoform 8 (UniProt Q04637)
inactive: erlotinib -0.092 | [1] 0.128 | [2] -0.065 | [3] 0.011 | [4] -0.036 | [5] -0.089 | [6] -0.099 | [7] -0.246 | [8] -0.197 | [9] -0.28

EIF3J (UniProt O75822)
Chain of UniProt O75822 (O75822 whole entry, looked up): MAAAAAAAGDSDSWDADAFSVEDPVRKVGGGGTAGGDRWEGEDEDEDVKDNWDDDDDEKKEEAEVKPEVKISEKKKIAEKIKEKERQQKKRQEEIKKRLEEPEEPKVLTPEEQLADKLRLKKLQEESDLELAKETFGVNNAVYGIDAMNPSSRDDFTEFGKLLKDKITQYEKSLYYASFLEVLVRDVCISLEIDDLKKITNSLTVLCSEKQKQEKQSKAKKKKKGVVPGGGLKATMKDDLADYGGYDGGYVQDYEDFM
inactive: erlotinib 0.056 | [1] -0.004 | [2] 0.068 | [3] -0.033 | [4] 0.012 | [5] 0.048 | [6] 0.101 | [7] 0.021 | [8] 0.009 | [9] -0.01

DENND10 (UniProt Q8TCE6)
inactive: erlotinib -0.01 | [1] -0.005 | [2] -0.049 | [3] -0.08 | [4] -0.051 | [5] 0.018 | [6] 0 | [7] -0.04 | [8] 0.063 | [9] 0.083
